Results from the supplement of paper PMC10849652.
Targets with a hit are over-represented here; the source holds about 7,900 in all. About 0.6% of all pairs of compound and target were hits. A number with no mark means an inactive call.

How the values were obtained:
Experiment in all cases: log2 fold change, soluble protein after heating vs DMSO (PISA); higher = thermal stabilisation; K562 cells, 10 uM, 30 min; active = over 0.2 and 3.5 SD of the protein, either way, in both replicates (recomputed)
[1] = compound: CC[C@@H]1C(=O)N(C)c2cnc(Nc3ccc(C(=O)NC4CCN(C)CC4)cc3OC)nc2N1C1CCCC1
Summary of the method: (§1)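 K562 cells at 2×10^6 cells/mL were given 10 μM compound for 30 min. Aliquots then went through 3 min of heating across 48°C-58°C, were pooled, and were extracted in PBS with 0.5% NP-40 at 4°C, and the supernatant after 21,000xg for 90 min was quantified by TMTpro 16plex LC-MS/MS with channel sums equalised. Thermal stability relative to control samples, from duplicates, is given as log2 fold change.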

[2] = compound: CC[C@@H]1C(=O)N(C)c2cnc(Nc3ccc(C(=O)N[C@H]4CC[C@H](N5CCN(CC6CC6)CC5)CC4)cc3OC)nc2N1C(C)C [volasertib]
Summary of the method: as §1

[3] = compound: CC[C@H](C)N1C=C(C2=C(C=C(C=C21)C3=CN=C(C=C3)N4CCNCC4)C(=O)NCC5=C(C=C(NC5=O)C)C)C
Summary of the method: as §1

[4] = compound: CC[C@H](C)[C@@H](C(=O)N[C@@H]([C@@H](C)O)C(=O)N[C@@H](CC(C)C)C(=O)[C@]1(CO1)C)NC(=O)[C@H]([C@@H](C)CC)N(C)C(=O)C [epoxomicin]
Summary of the method: as §1

[5] = compound: CCn1c(C(=O)N(C2CC2)C2CC2)cc2c3c(ncn3C)c(Nc3cc(C)n(C)n3)nc21
Summary of the method: as §1

[6] = compound: CCn1cc(-c2ccnc3[nH]c(-c4cccc(CN(C)C)c4)cc23)c(-c2ccc(NC(=O)N(C)C)cc2)n1
Summary of the method: as §1

[7] = compound: CN(C)CC(=O)Nc1ccc2[nH]c(=O)c3ccccc3c2c1
Summary of the method: as §1

[8] = compound: CN(CCOC1=CC=C(C=C1)C[C@H]2C(=O)NC(=O)S2)C3=CC=CC=N3 (racemic) [rosiglitazone]
Summary of the method: as §1

[9] = compound: CN1C2=C(C3=C1C(=O)N(N=C3)CC4=CC(=CC=C4)N)SC(=C2)S(=O)C
Summary of the method: as §1

[10] = compound: CN1CCC(CNc2ccc3ncc(-c4cccc(OC(F)(F)F)c4)n3n2)CC1
Summary of the method: as §1

[11] = compound: CN1CCN(CCOc2cc(OC3CCOCC3)c3c(Nc4c(Cl)ccc5c4OCO5)ncnc3c2)CC1 [saracatinib]
Summary of the method: as §1

[12] = compound: CN1CCN(c2nc(C3=C(c4c[nH]c5ccccc45)C(=O)NC3=O)c3ccccc3n2)CC1 [sotrastaurin]
Summary of the method: as §1

[13] = compound: CN1CC[C@H](c2c(O)cc(O)c3c(=O)cc(-c4ccccc4Cl)oc23)[C@H](O)C1 [alvocidib]
Summary of the method: as §1

[14] = compound: CN1CCc2c(c3ccccc3n2Cc2ccc(C(=O)NO)cc2)C1 [Tubastatin A]
Summary of the method: as §1

[15] = compound: CNC(=O)C1=CC=CC=C1NC2=NC(=NC=C2Cl)NC3=C(C=C(C=C3)N4CCOCC4)OC
Summary of the method: as §1

[16] = compound: CNC(=O)c1ccc(Nc2ncc(C(F)(F)F)c(NCc3nccnc3N(C)S(C)(=O)=O)n2)cc1 [defactinib]
Summary of the method: as §1

[17] = compound: CNCc1ccc(-c2[nH]c3cc(F)cc4c3c2CCNC4=O)cc1 [rucaparib]
Summary of the method: as §1

[18] = compound: CNc1nc(-c2ccc3c(N)n[nH]c3c2)cc(N2C[C@@H](C(=O)NC3CCCCC3)CC[C@H]2C)n1
Summary of the method: as §1

[19] = compound: COC(=O)N[C@@H](C)CNc1nccc(-c2cn(C(C)C)nc2-c2cc(Cl)cc(NS(C)(=O)=O)c2F)n1 [encorafenib]
Summary of the method: as §1

[20] = compound: COC(=O)[C@H](CCSC)NC(=O)C1=C(C=C(C=C1)NC[C@H](CS)N)C2=CC=CC=C2
Summary of the method: as §1

Chain of UniProt Q6V1X1 (Q6V1X1 whole entry, looked up): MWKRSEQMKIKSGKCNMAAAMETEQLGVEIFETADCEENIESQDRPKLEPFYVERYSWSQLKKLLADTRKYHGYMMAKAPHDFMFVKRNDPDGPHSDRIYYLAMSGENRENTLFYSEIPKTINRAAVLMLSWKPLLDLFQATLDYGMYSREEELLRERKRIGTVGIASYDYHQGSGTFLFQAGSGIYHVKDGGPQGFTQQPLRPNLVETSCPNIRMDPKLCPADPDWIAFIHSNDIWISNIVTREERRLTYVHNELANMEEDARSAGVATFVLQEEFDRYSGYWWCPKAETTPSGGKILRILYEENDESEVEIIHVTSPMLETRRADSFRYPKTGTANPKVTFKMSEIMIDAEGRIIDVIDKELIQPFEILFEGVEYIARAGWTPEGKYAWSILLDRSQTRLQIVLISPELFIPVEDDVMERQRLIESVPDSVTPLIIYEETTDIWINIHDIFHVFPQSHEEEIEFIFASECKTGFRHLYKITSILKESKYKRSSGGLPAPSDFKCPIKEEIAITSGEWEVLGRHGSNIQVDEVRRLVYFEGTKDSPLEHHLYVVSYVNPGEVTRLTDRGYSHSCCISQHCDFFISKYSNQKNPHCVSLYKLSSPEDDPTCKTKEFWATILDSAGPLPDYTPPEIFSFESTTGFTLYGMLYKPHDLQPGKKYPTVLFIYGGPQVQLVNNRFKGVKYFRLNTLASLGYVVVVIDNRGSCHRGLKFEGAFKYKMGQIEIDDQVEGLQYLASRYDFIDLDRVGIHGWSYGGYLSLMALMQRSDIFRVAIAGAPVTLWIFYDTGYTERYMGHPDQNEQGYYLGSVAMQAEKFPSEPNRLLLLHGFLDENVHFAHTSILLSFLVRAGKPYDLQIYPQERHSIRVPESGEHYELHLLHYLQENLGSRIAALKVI
Chain of UniProt P50402 (P50402 whole entry, looked up): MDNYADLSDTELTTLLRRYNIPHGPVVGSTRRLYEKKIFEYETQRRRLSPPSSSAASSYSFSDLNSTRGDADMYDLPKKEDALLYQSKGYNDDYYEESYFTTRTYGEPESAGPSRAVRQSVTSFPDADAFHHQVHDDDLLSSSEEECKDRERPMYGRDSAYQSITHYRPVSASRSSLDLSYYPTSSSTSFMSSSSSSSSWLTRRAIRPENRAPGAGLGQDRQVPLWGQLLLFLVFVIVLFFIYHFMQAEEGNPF
Chain of UniProt O60911 (O60911 whole entry, looked up): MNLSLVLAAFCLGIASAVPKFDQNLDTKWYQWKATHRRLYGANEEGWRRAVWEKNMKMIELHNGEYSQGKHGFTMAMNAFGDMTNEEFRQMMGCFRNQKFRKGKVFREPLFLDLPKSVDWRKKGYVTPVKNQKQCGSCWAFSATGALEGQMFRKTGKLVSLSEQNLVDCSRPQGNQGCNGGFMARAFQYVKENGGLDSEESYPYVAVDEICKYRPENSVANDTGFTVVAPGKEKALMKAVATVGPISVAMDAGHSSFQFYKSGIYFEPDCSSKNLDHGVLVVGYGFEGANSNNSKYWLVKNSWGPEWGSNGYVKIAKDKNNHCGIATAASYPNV
Chain of UniProt Q86UK5 (Q86UK5 whole entry, looked up): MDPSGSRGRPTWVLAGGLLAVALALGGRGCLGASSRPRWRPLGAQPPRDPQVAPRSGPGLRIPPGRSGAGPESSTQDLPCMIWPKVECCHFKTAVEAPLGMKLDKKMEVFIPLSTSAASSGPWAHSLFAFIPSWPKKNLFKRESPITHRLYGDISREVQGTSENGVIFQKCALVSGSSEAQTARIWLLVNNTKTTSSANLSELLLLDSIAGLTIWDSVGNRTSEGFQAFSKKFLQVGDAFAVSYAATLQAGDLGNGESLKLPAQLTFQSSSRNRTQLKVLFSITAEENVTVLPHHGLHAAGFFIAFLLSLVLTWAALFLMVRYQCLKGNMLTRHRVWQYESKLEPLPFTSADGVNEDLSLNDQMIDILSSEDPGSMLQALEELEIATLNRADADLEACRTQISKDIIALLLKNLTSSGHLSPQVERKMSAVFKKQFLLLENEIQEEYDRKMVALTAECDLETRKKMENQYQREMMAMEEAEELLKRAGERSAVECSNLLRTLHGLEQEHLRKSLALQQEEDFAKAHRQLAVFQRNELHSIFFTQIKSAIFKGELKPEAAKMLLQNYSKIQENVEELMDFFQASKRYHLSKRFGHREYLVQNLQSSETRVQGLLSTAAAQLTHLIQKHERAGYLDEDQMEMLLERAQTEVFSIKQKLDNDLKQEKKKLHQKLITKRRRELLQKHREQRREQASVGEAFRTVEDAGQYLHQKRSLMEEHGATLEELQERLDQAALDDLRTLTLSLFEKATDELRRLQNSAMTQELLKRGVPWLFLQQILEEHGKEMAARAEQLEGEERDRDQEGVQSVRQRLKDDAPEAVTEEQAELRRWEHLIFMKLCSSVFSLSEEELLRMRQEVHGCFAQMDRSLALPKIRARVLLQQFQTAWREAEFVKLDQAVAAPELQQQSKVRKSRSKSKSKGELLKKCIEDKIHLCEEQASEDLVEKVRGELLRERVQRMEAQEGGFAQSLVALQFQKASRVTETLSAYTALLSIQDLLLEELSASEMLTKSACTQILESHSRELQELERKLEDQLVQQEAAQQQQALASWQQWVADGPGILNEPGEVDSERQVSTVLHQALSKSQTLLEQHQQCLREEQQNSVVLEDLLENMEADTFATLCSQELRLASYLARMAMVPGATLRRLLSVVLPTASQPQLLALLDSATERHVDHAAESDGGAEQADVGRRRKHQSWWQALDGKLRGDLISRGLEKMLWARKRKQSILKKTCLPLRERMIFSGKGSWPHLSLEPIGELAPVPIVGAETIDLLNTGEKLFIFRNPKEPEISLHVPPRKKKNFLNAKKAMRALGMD
Chain of UniProt Q9BSJ8 (Q9BSJ8 whole entry, looked up): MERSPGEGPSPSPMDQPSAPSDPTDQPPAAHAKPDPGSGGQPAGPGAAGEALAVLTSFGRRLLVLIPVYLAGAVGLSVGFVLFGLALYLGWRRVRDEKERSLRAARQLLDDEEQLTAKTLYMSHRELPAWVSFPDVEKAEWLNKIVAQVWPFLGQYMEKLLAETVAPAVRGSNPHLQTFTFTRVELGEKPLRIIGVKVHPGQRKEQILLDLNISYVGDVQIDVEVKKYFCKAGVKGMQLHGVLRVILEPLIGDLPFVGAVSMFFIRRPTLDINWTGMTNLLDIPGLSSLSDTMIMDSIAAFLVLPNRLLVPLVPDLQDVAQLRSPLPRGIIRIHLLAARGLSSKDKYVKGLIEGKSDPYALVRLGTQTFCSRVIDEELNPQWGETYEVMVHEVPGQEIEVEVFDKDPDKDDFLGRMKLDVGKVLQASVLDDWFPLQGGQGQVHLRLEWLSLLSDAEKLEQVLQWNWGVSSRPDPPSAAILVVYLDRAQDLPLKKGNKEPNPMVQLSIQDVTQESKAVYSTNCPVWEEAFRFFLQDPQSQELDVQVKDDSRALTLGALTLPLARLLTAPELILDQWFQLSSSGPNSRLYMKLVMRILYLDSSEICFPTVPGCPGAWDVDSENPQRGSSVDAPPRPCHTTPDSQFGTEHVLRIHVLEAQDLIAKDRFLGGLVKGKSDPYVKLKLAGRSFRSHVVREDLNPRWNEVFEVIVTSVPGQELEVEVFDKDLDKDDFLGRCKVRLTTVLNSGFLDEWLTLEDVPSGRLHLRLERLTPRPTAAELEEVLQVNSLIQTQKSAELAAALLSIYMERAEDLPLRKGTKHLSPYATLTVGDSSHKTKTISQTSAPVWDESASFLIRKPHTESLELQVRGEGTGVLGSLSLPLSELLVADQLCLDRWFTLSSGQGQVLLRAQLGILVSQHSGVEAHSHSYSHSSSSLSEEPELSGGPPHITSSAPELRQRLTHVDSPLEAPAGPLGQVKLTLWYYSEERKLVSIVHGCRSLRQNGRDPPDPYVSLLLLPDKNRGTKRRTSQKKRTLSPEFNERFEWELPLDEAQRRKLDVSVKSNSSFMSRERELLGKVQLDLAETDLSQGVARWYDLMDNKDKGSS
Chain of UniProt Q14320 (Q14320 whole entry, looked up): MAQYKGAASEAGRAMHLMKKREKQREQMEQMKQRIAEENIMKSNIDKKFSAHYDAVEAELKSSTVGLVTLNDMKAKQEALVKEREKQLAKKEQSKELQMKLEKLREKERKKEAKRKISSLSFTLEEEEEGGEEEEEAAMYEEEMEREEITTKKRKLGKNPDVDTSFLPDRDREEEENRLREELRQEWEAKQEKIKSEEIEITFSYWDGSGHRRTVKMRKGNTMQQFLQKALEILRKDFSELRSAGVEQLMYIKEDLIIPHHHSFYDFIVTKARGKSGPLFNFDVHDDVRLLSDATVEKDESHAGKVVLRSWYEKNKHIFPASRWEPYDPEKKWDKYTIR
Chain of UniProt Q96EV8 (Q96EV8 whole entry, looked up): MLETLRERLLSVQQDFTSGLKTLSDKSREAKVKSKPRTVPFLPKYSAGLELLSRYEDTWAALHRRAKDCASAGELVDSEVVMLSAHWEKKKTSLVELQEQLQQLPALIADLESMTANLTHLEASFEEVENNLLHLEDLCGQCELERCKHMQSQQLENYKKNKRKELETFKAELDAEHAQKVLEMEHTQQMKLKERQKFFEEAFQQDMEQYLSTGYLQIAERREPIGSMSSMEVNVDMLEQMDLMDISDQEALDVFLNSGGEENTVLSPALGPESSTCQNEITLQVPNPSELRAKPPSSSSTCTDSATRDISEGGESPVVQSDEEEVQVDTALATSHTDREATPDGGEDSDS
Chain of UniProt P53634 (P53634 whole entry, looked up): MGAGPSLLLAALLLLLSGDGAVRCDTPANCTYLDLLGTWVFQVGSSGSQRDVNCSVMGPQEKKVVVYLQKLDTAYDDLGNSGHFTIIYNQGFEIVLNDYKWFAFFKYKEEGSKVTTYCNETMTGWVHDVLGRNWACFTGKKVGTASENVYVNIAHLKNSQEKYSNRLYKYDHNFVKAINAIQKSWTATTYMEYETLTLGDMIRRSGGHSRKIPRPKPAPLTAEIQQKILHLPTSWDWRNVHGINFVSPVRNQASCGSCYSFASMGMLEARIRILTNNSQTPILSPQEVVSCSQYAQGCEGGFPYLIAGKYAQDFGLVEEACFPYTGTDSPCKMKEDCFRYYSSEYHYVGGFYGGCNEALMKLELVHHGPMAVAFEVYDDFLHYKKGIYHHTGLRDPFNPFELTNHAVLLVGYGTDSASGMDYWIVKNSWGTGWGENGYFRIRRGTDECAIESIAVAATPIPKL

Row | Target | log2 fold change [1] | log2 fold change [2] | log2 fold change [3] | log2 fold change [4] | log2 fold change [5] | log2 fold change [6] | log2 fold change [7] | log2 fold change [8] | log2 fold change [9] | log2 fold change [10] | log2 fold change [11] | log2 fold change [12] | log2 fold change [13] | log2 fold change [14] | log2 fold change [15] | log2 fold change [16] | log2 fold change [17] | log2 fold change [18] | log2 fold change [19] | log2 fold change [20]
1 | FAM50A (UniProt Q14320) | -0.158 | -0.258 (active) | 0.06 | 0.058 | -0.022 | 0.053 | 0.029 | 0.001 | -0.07 | -0.052 | 0.11 | -0.119 | -0.064 | 0.029 | 0.056 | -0.203 | -0.027 | 0.08 | 0.055 | -0.023
2 | CTSV (UniProt O60911) | -0.719 (active) | -0.993 (active) | -0.054 | -0.007 | 0.033 | 0.084 | 0.012 | -0.013 | -0.081 | -1.29 (active) | -0.049 | 0.195 | 0.012 | 0.016 | 0.048 | 0.011 | -0.056 | 0.062 | 0 | 0.02
3 | EMD (UniProt P50402) | -0.127 | -0.273 (active) | 0 | -0.065 | -0.004 | 0 | -0.018 | -0.054 | 0.003 | -0.078 | 0.011 | 0.063 | -0.043 | -0.028 | -0.046 | -0.027 | 0.008 | -0.064 | -0.056 | 0.032
4 | DNAJC7 (UniProt Q99615) | -0.079 | -0.266 (active) | 0.104 | 0.073 | -0.014 | -0.025 | 0.014 | 0.017 | -0.052 | -0.142 | 0.001 | -0.05 | -0.069 | 0.002 | 0.034 | -0.072 | -0.016 | 0.056 | 0.045 | -0.003
5 | CTSA (UniProt P10619) | -1.24 (active) | -1.57 (active) | -0.037 | -0.003 | -0.031 | 0.018 | 0.011 | -0.017 | -0.007 | -1.44 (active) | 0.056 | 0.089 | 0.04 | -0.015 | 0.06 | 0.022 | -0.041 | 0.002 | 0.057 | 0.065
6 | DAB2 (UniProt P98082) | -0.204 | -0.289 (active) | 0.042 | -0.004 | -0.014 | 0.022 | 0.132 | 0.032 | 0.032 | -0.111 | -0.044 | 0.009 | -0.084 | 0.139 | 0.031 | -0.026 | 0.043 | 0.05 | 0.077 | -0.13
7 | CUTA isoform 2 (UniProt O60888) | 0.063 | -0.057 | -0.033 | 0.125 | 0.03 | -0.109 | 0.175 | -0.13 | 0.164 | -0.027 | 0.202 | 0.097 | -0.158 | 0.049 | 0.003 | -0.027 | -0.035 | 0.034 | -0.002 | 0.122
8 | ESYT1 isoform 2 (UniProt Q9BSJ8) | 0.007 | -0.37 | 0.099 | 0.026 | -0.09 | 0 | 0.033 | 0.045 | 0.063 | 0.115 | -0.148 | -0.208 | -0.05 | 0.031 | -0.034 | -0.043 | 0.154 | 0.099 | 0.175 | -0.099
9 | EVC2 (UniProt Q86UK5) | -0.133 | -0.003 | 0.078 | 0.097 | -0.038 | -0.037 | -0.087 | 0.128 | 0.034 | -0.293 | -0.151 | 0.067 | 0.031 | -0.033 | -0.035 | -0.065 | 0.065 | 0.035 | 0.002 | 0.073
10 | EFCAB14 (UniProt O75071) | -0.033 | -0.089 | -0.078 | 0.068 | 0.045 | 0.06 | -0.018 | -0.009 | 0.028 | -0.178 | -0.164 | 0.083 | 0.016 | -0.029 | -0.03 | 0.093 | -0.059 | 0.031 | 0.044 | -0.086
11 | DNTTIP2 (UniProt Q5QJE6) | 0.047 | -0.002 | 0.031 | -0.144 | 0.015 | 0.09 | -0.028 | -0.088 | 0.226 | -0.028 | -0.038 | -0.104 | -0.007 | 0.145 | 0.011 | -0.131 | 0.171 | 0.03 | 0.067 | 0.121
12 | DPP8 (UniProt Q6V1X1) | 0.143 | 0.007 | -0.025 | -0.045 | 0.019 | 0.002 | -0.057 | 0.02 | -0.047 | -0.106 | -0.002 | 0.175 | 0.024 | 0.003 | -0.044 | 0.082 | -0.572 (active) | -0.021 | 0.026 | 0.058
13 | DTNBP1 (UniProt Q96EV8) | -0.017 | 0.009 | -0.002 | 0.048 | 0.026 | -0.086 | -0.009 | 0.016 | -0.028 | 0.01 | -0.072 | 0.026 | -0.041 | 0.023 | 0 | -0.054 | -0.015 | 0.005 | 0.014 | 0.054
14 | DHPS (UniProt P49366) | 0.045 | 0.028 | 0.001 | 0.046 | -0.002 | 0.014 | -0.012 | -0.01 | -0.017 | -0.049 | 0.087 | 0.043 | -0.013 | 0.005 | -0.026 | -0.027 | -0.018 | -0.053 | -0.012 | -0.011
15 | CTSC (UniProt P53634) | -0.419 (active) | -0.946 (active) | -0.034 | 0.023 | 0.015 | -0.032 | 0.146 | -0.047 | -0.015 | -0.433 (active) | 0.03 | 0.046 | 0.074 | -0.015 | 0.052 | 0.035 | 0.031 | -0.005 | -0.082 | 0.007
